A selection: hits, their analogues and other compounds. The true share with any hit is near 10%.
FLuc inh-1: Firefly luciferase inhibition profiling of diverse chemical library using quantitative high-throughput screening; AID 1347043, 2019; 2.5% of 76,000 active; Potency, µM (doses to about 115 µM), most hits filed as inhibitors; purified P. pyralis luciferase, luminescence, biochemical; also: % is scaled to controls: 0 for no effect and ±100 for the full control effect; nearly all actives have a fitted effect of over 65% in size
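Cell-free enzyme assay, 10nM P. pyralis luciferase, luciferin and ATP each at 10uM. Inhibition profiled over a 6-point titration, read as luminescence.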
GPT2 inh: Primary qHTS assay for inhibitors of Glutamate pyruvate transaminase 2 (GPT2); Alanine aminotransferase 2 (Homo sapiens), Q8TD30; Recombinant GPT2, coupled pyruvate oxidase/HRP Amplex Red fluorescence; Potency, µM (highest dose often 57.7 µM), for the others: top-dose activity change, negative = inhibition, usual class: inhibitors; 0.25% of 100,000 active; also: % is scaled to controls: 0 for no effect and ±100 for the full control effect; nearly all actives have a fitted effect of over 60% in size
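Inhibition is scored from Amplex Red fluorescence generated when pyruvate oxidase and HRP act on pyruvate released by GPT2. Reactions contain 10ng/uL enzyme, 250uM a-KG and 2mM L-alanine and run 30 min at room temperature.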
hNpr1 antagonist: Natriuretic polypeptide receptor (hNpr1) antagonism - Primary qHTS. Atrial natriuretic peptide receptor 1 (Homo sapiens), P16066. Potency, µM (top dose mostly 46.3 µM), for inactives: at the highest dose activity change, negative = inhibition, hits mostly inhibitors. HEK293 hNpr1 GloSensor cGMP, ANP-stimulated luminescence. 1.6% of 76,000 active; calls by dose curve; also: % is scaled to controls: 0 for no effect and ±100 for the full control effect; nearly all actives have a fitted effect of over 60% in size
Target sequence (P16066 whole entry, looked up): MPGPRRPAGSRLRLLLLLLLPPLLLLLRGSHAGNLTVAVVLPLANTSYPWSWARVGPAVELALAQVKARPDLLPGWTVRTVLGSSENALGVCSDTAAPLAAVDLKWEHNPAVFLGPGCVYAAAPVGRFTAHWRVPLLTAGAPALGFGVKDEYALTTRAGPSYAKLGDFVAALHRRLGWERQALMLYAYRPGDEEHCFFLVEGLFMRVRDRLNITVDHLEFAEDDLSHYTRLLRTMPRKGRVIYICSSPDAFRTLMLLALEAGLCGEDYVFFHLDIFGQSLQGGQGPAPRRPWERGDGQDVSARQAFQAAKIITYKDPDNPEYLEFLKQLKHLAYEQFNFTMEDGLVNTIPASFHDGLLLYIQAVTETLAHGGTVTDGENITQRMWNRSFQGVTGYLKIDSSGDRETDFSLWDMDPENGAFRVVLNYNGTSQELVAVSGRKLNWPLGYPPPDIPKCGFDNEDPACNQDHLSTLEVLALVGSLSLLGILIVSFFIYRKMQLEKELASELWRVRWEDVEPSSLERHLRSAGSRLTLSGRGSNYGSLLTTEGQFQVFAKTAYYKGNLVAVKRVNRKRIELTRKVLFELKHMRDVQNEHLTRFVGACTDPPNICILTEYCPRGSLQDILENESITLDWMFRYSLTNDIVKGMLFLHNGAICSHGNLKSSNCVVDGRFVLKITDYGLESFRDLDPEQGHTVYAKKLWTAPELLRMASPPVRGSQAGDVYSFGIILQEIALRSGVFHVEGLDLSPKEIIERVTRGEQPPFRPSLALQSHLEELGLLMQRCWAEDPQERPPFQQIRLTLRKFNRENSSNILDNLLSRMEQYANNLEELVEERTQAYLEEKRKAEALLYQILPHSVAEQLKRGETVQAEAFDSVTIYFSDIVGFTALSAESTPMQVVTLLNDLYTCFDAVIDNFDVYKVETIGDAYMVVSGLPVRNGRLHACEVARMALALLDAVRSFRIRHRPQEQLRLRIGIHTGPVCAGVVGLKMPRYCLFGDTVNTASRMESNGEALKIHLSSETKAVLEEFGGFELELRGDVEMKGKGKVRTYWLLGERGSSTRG
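Compound pre-incubated 30 min at room temperature on GloSensor-loaded HEK293 cells stably carrying hNpr1 and the pGS-40F cGMP biosensor. Stimulation uses hNppA at 0.1 nM final; luminescence is taken at baseline and 20 min post-agonist.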
3T3 cytotox: Cytotoxic Profiling in NIH 3T3 Cell Line of Diverse Libraries Using Quantitative High-Throughput Screening; NIH 3T3 viability, CellTiter-Glo ATP luminescence, 48-72 h; AID 1345082, 2018; 4.3% of 94,000 active; Potency, µM (series often up to 96.7 µM), without a hit: at the top dose activity change, negative = cytotoxicity, most hits filed as inhibitors; also: % is scaled to controls: 0 for no effect and ±100 for the full control effect; nearly all actives have a fitted effect of over 55% in size
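Luminescent ATP readout (CellTiter-Glo, 10 min RT) after 48 or 72 hr compound exposure of NIH 3T3 cells seeded at 400 cells/well in 1536-well format; quantitative HTS.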
HEK cytotox: Cytotoxic Profiling in HEK 293 Cell Line of Diverse Libraries Using Quantitative High-Throughput Screening | 6.6% of 94,000 active | HEK 293 viability, ATP luminescence (CellTiter-Glo), 48-72 h | AID 1345083, 2018 | Potency, µM (series often up to 115 µM), inactives show top-dose activity change, negative = cytotoxicity, most hits filed as inhibitors; also: % is scaled to controls: 0 for no effect and ±100 for the full control effect; nearly all actives have a fitted effect of over 60% in size
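HEK 293 cells at 250 cells/well were exposed to compounds by pintool transfer for 48 or 72 hr at 37 degree Celsius, 5% CO2. Viability was read as ATP-coupled luminescence with CellTiter-Glo after 10 min at room temperature.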
FLuc SDR no ATP: Firefly luciferase (FLuc-C-HiBiT) SDR gain of signal screen - without ATP; shares compounds with FLuc inh-1; Purified FLuc-C-HiBiT, Nano-Glo HiBiT luminescence, no ATP; Potency, µM (highest dose often 32.7 µM), without a hit: at the highest dose activation (signal gain), usual class: activators; 7.8% of 1,300 active; also: nearly all actives have a fitted effect of over 55% in size
FLuc SDR ATP: Firefly luciferase (FLuc-C-HiBiT) SDR gain of signal screen - plus ATP. purified FLuc-C-HiBiT + ATP, HiBiT complementation luminescence. shares compounds with FLuc inh-1. 8.7% of 1,300 active. Potency, µM (titrated, usually from 32.7 µM), inactives show at the top dose activation (gain of signal), most hits filed as activators. AID 1963319, 2024;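 also: signal reports ligand binding via conformational change of the enzyme rather than luciferase catalysis; % of control where 0% means no effect; nearly all actives have a fitted effect of over 55% in size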
FLuc inh-2: Firefly luciferase (FLuc-C-HiBiT) enzymatic inhibition screen - Functional assay. shares compounds with FLuc inh-1. purified FLuc-C-HiBiT enzyme, luciferin luminescence. Potency, µM (top dose mostly 32.7 µM), for the others: at the top dose activity change, negative = inhibition, usual class: inhibitors. 42% of 1,300 active. AID 1963320, 2024; also: % is scaled to controls: 0 for no effect and ±100 for the full control effect; nearly all actives have a fitted effect of over 70% in size
* marks the source's active call; other numbers are inactive results; [ ] = remark or other dose. Unless noted, calls follow the shape of the dose curve; as a rule, active = well fitted curve in the direction sought with a large enough effect; inconclusive = small, poorly fitted or top-dose-only effect, or another doubt; inactive = no such curve, though single readings can be large; an effect the other way counts as inactive or inconclusive. Potency is read from the fitted curve at half-maximal effect.

Screening CCCN1C(=O)c2ccc(-c3nc4ccccc4s3)cc2C1=O returned FLuc SDR no ATP inconclusive, FLuc SDR ATP 18% and FLuc inh-2 2µM*.
O=C1c2cnc(-c3ccncc3)nc2OCCN1c1ccccc1 was read as FLuc inh-1 inconclusive, GPT2 inh -18%[88.5 µM], hNpr1 antagonist -5%[70.6 µM], 3T3 cytotox -23%[138 µM] and HEK cytotox inconclusive.
`Cc1ccc(N2C(=O)c3n[nH]c(C)c3C2c2ccc(Cl)cc2)cc1` (stereo unspecified) gave FLuc SDR no ATP 17%, FLuc SDR ATP 12% and FLuc inh-2 inconclusive.
For CCn1ncc(NC(=O)Cn2ncc3cc(-c4ccc(N(C)C)cc4)ccc32)n1 the results were FLuc inh-1 0.25µM*, GPT2 inh -35%, hNpr1 antagonist inconclusive, 3T3 cytotox inconclusive, HEK cytotox inconclusive, FLuc SDR no ATP inconclusive, FLuc SDR ATP inconclusive and FLuc inh-2 0.79µM*.
Screening O=C(c1ccccc1)N1CCCC(C(=O)N2CCCC(c3nc4ccncc4[nH]3)C2)C1 (stereo unspecified) returned GPT2 inh inactive, 3T3 cytotox -21% and HEK cytotox -17%.
For CC(=O)N1CCC(N2CC[C@H](c3nc4ncccc4[nH]3)C2)CC1 the results were FLuc inh-1 inactive, GPT2 inh inactive, hNpr1 antagonist -1%[70.6 µM], 3T3 cytotox 3%[174 µM] and HEK cytotox -2%[172 µM].
For O=C1NCCCCCCN(Cc2ccncc2)[C@@H]2CN(C(=O)Nc3ccc4c(c3)OCCO4)CC[C@H]12 the results were FLuc inh-1 11µM*, GPT2 inh -2%, hNpr1 antagonist -3%, 3T3 cytotox inconclusive, HEK cytotox -21%, FLuc SDR no ATP 20%, FLuc SDR ATP 17% and FLuc inh-2 inconclusive.
`O=C(Nc1ccc([C@H]2OCC(=O)N(C3CCOCC3)[C@@H]2CO)cc1)c1ccc(C(F)(F)F)cc1` gave FLuc inh-1 10µM*, GPT2 inh -2%, hNpr1 antagonist 0%, 3T3 cytotox -18%, HEK cytotox -5%, FLuc SDR no ATP inconclusive, FLuc SDR ATP 15% and FLuc inh-2 inconclusive.
`CC1CCCN(c2ncnc3c2cnn3-c2ccccc2)C1` (stereo unspecified) gave FLuc SDR no ATP 2.5µM*, FLuc SDR ATP inconclusive and FLuc inh-2 0.44µM*.
`CCn1c(N)c(C(=O)NC)c(=O)c2ccc(C#CC(C)(O)COC)nc21` (stereo unspecified) gave GPT2 inh inactive.
For O=C(COc1ccccc1Cl)Nc1ccc(-c2nc3ccccc3s2)cc1 the results were FLuc SDR no ATP 12%, FLuc SDR ATP 8% and FLuc inh-2 -5%.
Screening O=C(c1ccccc1)N1CCC(C(=O)N2CCC(c3nc4ncccc4[nH]3)CC2)CC1 returned GPT2 inh 0%, 3T3 cytotox inactive and HEK cytotox inactive.
`Cc1c(C(=O)Nc2cccc(-c3nc4ccccc4s3)c2)oc2ccccc12` gave FLuc SDR no ATP 9%, FLuc SDR ATP 10% and FLuc inh-2 -26%.
Screening CCCCn1c(=O)c(C(=O)NCCc2ccccc2F)nc2cccnc21 returned GPT2 inh inconclusive, 3T3 cytotox -26% and HEK cytotox -7%.
`CCCN(CC1CC1)C(=O)C1CCN(C(=O)N2CC3CC(C2)[C@H]2CCCC(=O)N2C3)CC1` (stereo partly specified) gave FLuc inh-1 inactive, GPT2 inh 2%, hNpr1 antagonist 5%, 3T3 cytotox -19% and HEK cytotox 16%.
CCCCn1c(=O)c(C(=O)NCC2CC2)nc2cccnc21 was read as GPT2 inh inconclusive, 3T3 cytotox inconclusive and HEK cytotox -24%[172 µM].
CC(=O)c1cc2ccccc2s1 was read as GPT2 inh inactive.
For COc1cccc2cc(C(=O)Nc3ccc(C)cc3)c(=O)oc12 the results were FLuc SDR no ATP 28%, FLuc SDR ATP 20% and FLuc inh-2 inconclusive.
`COc1ccc(C(=O)Nc2ccccc2-c2nc3ccccc3s2)c(OC)c1` gave FLuc SDR no ATP 12%, FLuc SDR ATP 7% and FLuc inh-2 -6%.
`COCCN1C(=O)c2cccn2CC1CNC(=O)c1cc(F)ccc1F` (stereo unspecified) gave GPT2 inh 3%, 3T3 cytotox -8% and HEK cytotox -1%.
`CC(C)Cc1noc(-c2ccc(N3CCC(O)CC3)nc2)n1` gave FLuc inh-1 0.79µM*, GPT2 inh 1%, hNpr1 antagonist 8.9µM*, 3T3 cytotox inconclusive, HEK cytotox -27%, FLuc SDR no ATP 24%, FLuc SDR ATP inconclusive and FLuc inh-2 5.6µM*.
`O=C(NCc1ccccc1)N[C@H]1CO[C@H]2[C@@H]1OC[C@@H]2n1nnnc1Oc1ccc(-n2ccnc2)cc1` gave FLuc inh-1 inactive, GPT2 inh 1%, hNpr1 antagonist 0%, 3T3 cytotox -2% and HEK cytotox 0%.
CSc1ccc(/C=C/c2nc3ccccc3n2S(=O)(=O)c2cccc(Cl)c2)cc1 was read as FLuc SDR no ATP 2µM*, FLuc SDR ATP inconclusive and FLuc inh-2 0.56µM*.

Source: PubChem (National Center for Advancing Translational Sciences (NCATS))
